Measured values: PubChem BioAssay (EPA / NIEHS)
Several values for one entry are separate records, joined by “and”; a condition that tells them apart may be missing. Equal entries are not always repeated. Records with an inconclusive call do not appear. Some structures have more than one record in an assay (separate samples or runs), and their calls can disagree. Activity calls are given as the source filed them. How the source made its calls: active means hit-call score of the fitted dose curve at least 0.9, where 1 is the maximum; inconclusive means response in the unintended direction; inactive means score below 0.9.

Test system: not listed separately
Assay: ACEA_ER_AUC_viability: ACEA Biosciences xCELLigence Real-Time Cell Analysis on Estrogen Receptor Agonism for Viability (AID 2283782);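 further: hit means loss of impedance signal meaning reduced cell growth or viability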
Procedure, shortened: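 Viability endpoint: reduced impedance area under the curve relative to DMSO, recorded by real-time electrode sensing over ~80 h of continuous exposure. Duplicate plates of T47D in hormone-depleted medium; eight concentrations, 1:4 dilutions, 100 uM maximum.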

Row | Compound | outcome | AC50
1 | Cc1cc2c3c(c1)C(c1ccccc1)=N[C@@H](NC(=O)c1ccncc1)C(=O)N3CC2 | inactive | 
2 | CCCCCCCCCc1ccc(O)cc1 |  | 21.8 µM (active) and 25.4 µM (active) and 28.8 µM (active)
3 | Oc1c(Cl)c(Cl)c(Cl)c(Cl)c1Cl | inactive | 77.9 µM (active)
4 | CCC(C)(c1ccc(O)cc1)c1ccc(O)cc1 |  | 87.5 µM (active) [middle of 4 runs]
5 | Cc1ccccc1[N+](=O)[O-] | inactive | 
6 | O=S(=O)(O)C(F)(F)C(F)(F)C(F)(F)C(F)(F)F | inactive | 
7 | ClC1=C(Cl)[C@]2(Cl)[C@@H]3[C@@H](Cl)[C@H]4O[C@H]4[C@@H]3C1(Cl)C2(Cl)Cl |  | 73 µM (active)
8 | COc1ccc(O)c(C(C)(C)C)c1 |  | 64.6 µM (active)
9 | Cc1ccc(O)c(C)c1 | inactive | 
10 | Cc1cccc(C)c1N | inactive | 
11 | Sc1ccccc1 | inactive | 
12 | O=S(=O)(O)C(F)(F)C(F)(F)C(F)(F)C(F)(F)C(F)(F)C(F)(F)F | inactive | 
13 | CCC(=O)O[C@H]1CC[C@H]2[C@@H]3CCC4=CC(=O)CC[C@]4(C)[C@H]3CC[C@]12C |  | 92.4 µM (active) and 88.5 µM (active)
14 | O=C(O)C(F)(F)C(F)(F)C(F)(F)C(F)(F)C(F)(F)F | inactive | 
15 | CC(c1ccc(O)cc1)(c1ccc(O)cc1)c1ccc(O)cc1 |  | 88.3 µM (active)
16 | N#Cc1ccc(N(CC(N)=O)CC(F)(F)F)cc1C(F)(F)F | inactive | 
17 | O=C(O)C(F)(F)C(F)(F)C(F)(F)C(F)(F)C(F)(F)C(F)(F)C(F)(F)C(F)(F)F | inactive | 122 µM (active)
18 | ClC1=C(Cl)[C@]2(Cl)[C@@H]3[C@H]4C[C@H]([C@@H]5O[C@H]45)[C@@H]3[C@@]1(Cl)C2(Cl)Cl | inactive | 
19 | CCOP(=S)(OCC)SCSC(C)(C)C |  | 92.7 µM (active)
20 | CN(C)c1nc(=O)n(C2CCCCC2)c(=O)n1C | inactive | 
21 | O=C(NC(=O)c1cc(F)c(F)cc1Cl)Nc1cc(F)ccc1N1CCC(C(=O)O)CC1 | inactive | 
22 | Clc1ccc(Cl)cc1 | inactive | 
23 | O=C(O)C(F)(F)C(F)(F)C(F)(F)C(F)(F)C(F)(F)C(F)(F)C(F)(F)C(F)(F)C(F)(F)F |  | 78.6 µM (active) and 125 µM (active)
24 | OCC(O)CO | inactive | 
25 | Cc1ccccc1CO[C@@H]1C[C@@]2(C(C)C)CC[C@]1(C)O2 |  | 74.9 µM (active)
26 | Nc1ccc(-c2ccc(N)cc2)cc1 | inactive | 
27 | CCOC(=O)C(O)(c1ccc(Cl)cc1)c1ccc(Cl)cc1 |  | 81.3 µM (active)

Molecular target: AR (gene 367) (UniProt P10275)
Sequence (P10275 whole entry, looked up): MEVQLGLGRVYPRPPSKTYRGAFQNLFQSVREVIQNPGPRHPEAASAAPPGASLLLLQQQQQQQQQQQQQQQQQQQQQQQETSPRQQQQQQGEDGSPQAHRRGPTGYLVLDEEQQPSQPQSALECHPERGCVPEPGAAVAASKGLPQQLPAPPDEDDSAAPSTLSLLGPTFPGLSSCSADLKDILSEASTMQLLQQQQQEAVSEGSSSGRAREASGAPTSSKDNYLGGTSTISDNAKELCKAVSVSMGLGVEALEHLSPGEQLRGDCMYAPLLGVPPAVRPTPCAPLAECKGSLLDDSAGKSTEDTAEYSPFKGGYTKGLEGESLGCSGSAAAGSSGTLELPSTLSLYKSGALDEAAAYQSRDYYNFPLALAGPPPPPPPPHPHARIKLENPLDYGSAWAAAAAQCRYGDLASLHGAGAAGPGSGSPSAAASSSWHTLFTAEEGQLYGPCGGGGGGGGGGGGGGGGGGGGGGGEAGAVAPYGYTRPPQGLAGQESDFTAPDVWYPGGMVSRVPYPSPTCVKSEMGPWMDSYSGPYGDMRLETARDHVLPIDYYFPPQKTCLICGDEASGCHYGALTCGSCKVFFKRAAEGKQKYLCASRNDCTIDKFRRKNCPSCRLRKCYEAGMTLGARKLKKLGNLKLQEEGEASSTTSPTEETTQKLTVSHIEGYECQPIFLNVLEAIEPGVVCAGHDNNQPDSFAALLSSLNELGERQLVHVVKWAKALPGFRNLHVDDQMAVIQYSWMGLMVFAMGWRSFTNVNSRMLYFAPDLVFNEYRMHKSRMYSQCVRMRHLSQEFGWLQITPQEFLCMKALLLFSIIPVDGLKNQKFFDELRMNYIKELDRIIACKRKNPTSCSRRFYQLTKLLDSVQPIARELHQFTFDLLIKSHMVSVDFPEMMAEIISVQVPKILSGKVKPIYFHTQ
Assay: ACEA_AR_agonist_80hr: ACEA Biosciences xCELLigence Real-Time Cell Analysis on Androgen Receptor Agonism for Proliferation (AID 2283783);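 further: hits increase impedance growth signal above DMSO baseline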
Procedure, shortened: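 Eight concentrations, 1:4 serial dilution from a 100 uM final top, in biological duplicate. Impedance-based real-time growth of 22Rv1 cells after overnight baseline, recorded hourly and read at 80 hours. Controls: testosterone, MG132, assay media.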

Row | Compound | AC50 | outcome
28 | CCC(=O)O[C@H]1CC[C@H]2[C@@H]3CCC4=CC(=O)CC[C@]4(C)[C@H]3CC[C@]12C | 0.207 nM (active) and 0.285 nM (active) and 0.61 nM (active) | 
29 | Cc1ccccc1CO[C@@H]1C[C@@]2(C(C)C)CC[C@]1(C)O2 |  | inactive
30 | CCOC(=O)C(O)(c1ccc(Cl)cc1)c1ccc(Cl)cc1 |  | inactive
